This passage reports Potency, max activation and outcome results from PubChem BioAssay (Tox21).

A short description of assay [1]: Human pregnane X receptor (PXR) small molecule agonists, qHTS cell viability counter screen (AID 1346977). Further: nearly all actives have a fitted effect of over 50% in size. Further: potency means the concentration at half of the fitted maximal effect. A digest of the protocol:
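Cytotoxicity counter screen run in the same wells as the PXR luciferase assay, using PXR-Luc HepG2 cells in charcoal-stripped serum medium. Viability: CellTiter-Fluor fluorescence after 24hr compound treatment.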
For orientation: In qHTS, concentration-response curves come from the screen itself.

Assay [2] in a line: Caspase-3/7 induction in HepG2 cells by small molecules, qHTS assay (AID 1346978). Further: nearly all actives have a fitted effect of over 15% in size. The procedure, abridged: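 Wild-type HepG2 cells (2,000/well) were settled 5 h at 37 C, 5% CO2, then exposed to compounds in DMSO for 17 h. Caspase-3/7 activity was read by luminescence 30 min after adding Caspase-Glo 3/7 reagent at room temperature.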
The nature of assay [3]: Caspase-3/7 induction in CHO-K1 cells by small molecules, qHTS cell viability counter screen (AID 1346979). Further: nearly all actives have a fitted effect of over 35% in size. Further: potency means the concentration at half of the fitted maximal effect. The procedure, abridged: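 Cytotoxicity counter screen run in parallel with the caspase-3/7 assay: CHO-K1 cells, 16hr compound treatment at 37C, then CellTiter-Fluor for 1hr before fluorescence reading.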
Assay [4] can be described thus: Caspase-3/7 induction in CHO-K1 cells by small molecules, qHTS assay (AID 1346980). Further: nearly all actives have a fitted effect of over 15% in size. A digest of the protocol: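 Wild-type cells were seeded at 1,500 per well and settled 5 hr at 37 C, 5% CO2, then exposed to DMSO-dissolved compounds for 17 hr. Caspase-Glo 3/7 reagent was added, and luminescence was read after 30min at room temperature.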
Assay [5] is described as follows: Caspase-3/7 induction in HepG2 cells by small molecules, qHTS cell viability counter screen (AID 1346981). Further: nearly all actives have a fitted effect of over 30% in size. Further: potency means the concentration at half of the fitted maximal effect. A digest of the protocol:
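Fluorescence read-out of live-cell protease activity (CellTiter-Fluor) after 1 hr with reagent. This was measured in the same wells as the caspase-3/7 luminescence, on HepG2 cells exposed to DMSO-dissolved compounds for 16 hr at 37 C.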

In assay [6] the target is Nuclear receptor subfamily 1 group I member 2 (Homo sapiens) (UniProt O75469). The experiment in a line: Human pregnane X receptor (PXR) small molecule agonists, qHTS assay (AID 1346982). Further: nearly all actives have a fitted effect of over 35% in size. Further: potency means the concentration at half of the fitted maximal effect. A digest of the protocol: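 HepG2 PXR-Luc reporter line, 5% charcoal-stripped FBS; 5 hr pre-incubation, compound (DMSO) 24 hr at 37 C/5% CO2; ONE-Glo 30 min RT; luminescence read-out.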

Assay [7] has as its target Acetylcholinesterase (Homo sapiens) (UniProt P22303). The experiment in a line: Acetylcholinesterase (AChE) small molecule antagonists: colormetric cell-based qHTS assay (AID 1347395; calls by dose curve; further: nearly all actives have a fitted effect of over 30% in size; further: potency means the concentration at half of the fitted maximal effect). A digest of the protocol:
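Cells (SH-SY5Y, 2,000 per well) are seeded and left overnight at 37 C. Compound is added for 30 min, then DTNB and acetylthiocholine for a further 90 min at 37 C before absorbance-based thiocholine detection.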

The target is the same in assay [8]. The experiment in a line: Acetylcholinesterase (AChE) small molecule antagonists: enzyme-based qHTS assay (AID 1347397; calls by dose curve; further: nearly all actives have a fitted effect of over 55% in size; further: potency means the concentration at half of the fitted maximal effect). The note with it: Potency: AChE enzyme activity inhibition; outcome: AChE enzyme activity inhibition. A digest of the protocol:
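Tox21 library chemicals are tested in qHTS format against recombinant human AChE. The enzyme, dispensed at 50 mU/mL, sits with compound for 30 min at room temperature. A DTNB–acetylthiocholine cocktail follows, and colour is read after 10 min.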

The target is the same in assay [9]. The experiment in a line: Acetylcholinesterase (AChE) small molecule antagonists: fluorescence cell-based qHTS assay (AID 1347398; calls by dose curve; further: nearly all actives have a fitted effect of over 50% in size; further: potency means the concentration at half of the fitted maximal effect). The note with it: Potency: AChE activity; outcome: AChE activity. The procedure, abridged: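 Cellular AChE inhibition: SH-SY5Y cells treated with test chemical for 30 min at 37 C, then acetylthiocholine hydrolysis followed over 40 min at room temperature via thiocholine-reactive Thiolite Green fluorescence (490/520 nm).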

For assay [10] the target is unchanged. The experiment in a line: Acetylcholinesterase (AChE) small molecule antagonists: enzyme-based qHTS assay with human liver microsomes (AID 1347399; calls by dose curve; further: nearly all actives have a fitted effect of over 60% in size). The note with it: Potency: qHTS inhibition; outcome: qHTS inhibition. The procedure, abridged:
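Recombinant human AChE (50 mU/mL in the enzyme mix) and human liver microsomes (0.25 mg/mL final) were preincubated with compound and NADPH (0.25 mg/mL final) for 30 min at 37 C. Acetylthiocholine/DTNB was then added; thiocholine was read colorimetrically after 10 min at room temperature.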

Assay [11] concerns the target Cytochrome P450 2D6 (Homo sapiens) (UniProt P10635). The experiment in a line: Cytochrome P450 Family 2 Subfamily D Member 6 (CYP2D6) small molecule antagonists: luciferase reporter qHTS assay (AID 1671196). Further: nearly all actives have a fitted effect of over 50% in size. Further: potency means the concentration at half of the fitted maximal effect. A digest of the protocol:
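Luminogenic proluciferin substrate, CYP2D6 enzyme; 10 min RT preincubation with compound, NADPH regeneration system added, 1 h RT. Stop/detection reagent, 20 min RT, luminescence read (RLU). Signal proportional to CYP activity.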

The target in assay [12] is Cytochrome P450 2C19 (Homo sapiens) (UniProt P33261). The experiment in a line: Cytochrome P450 Family 2 Subfamily C Member 19 (CYP2C19) small molecule antagonists: luciferase reporter qHTS assay (AID 1671197). Further: nearly all actives have a fitted effect of over 65% in size. Further: potency means the concentration at half of the fitted maximal effect. A digest of the protocol:
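First, compounds are pinned into enzyme-substrate mix and held 10 min at room temperature. Second, NADPH regeneration solution is added and plates incubate 1 h at 37C. Third, detection reagent is added and luminescence read after 20 min.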
A general note: In a reporter assay the amount or activity of a reporter protein is the signal.

For assay [13], the target named is Cytochrome P450 1A2 (Homo sapiens) (UniProt P05177). The experiment in a line: Cytochrome P450 Family 1 Subfamily A Member 2 (CYP1A2) small molecule antagonists: luciferase reporter qHTS assay (AID 1671199). Further: nearly all actives have a fitted effect of over 50% in size. Further: potency means the concentration at half of the fitted maximal effect. The procedure, abridged: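 Luminescence readout (relative luminescence units) after luciferin detection reagent, 20 min RT. Preceded by 1 h room-temperature CYP1A2 reaction with NADPH regeneration solution following 10 min compound preincubation with enzyme and proluciferin substrate. Furafylline positive control.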

The target in assay [14] is Voltage-gated inwardly rectifying potassium channel KCNH2 (Homo sapiens) (UniProt Q12809). The experiment in a line: Human Ether-a-go-go-Related Gene (hERG) channel small molecule antagonists: fluorescence cell-based qHTS assay (AID 1671200). Further: nearly all actives have a fitted effect of over 50% in size. Further: potency means the concentration at half of the fitted maximal effect. The procedure, abridged:
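Fluorescence at 540 nm emission (480 nm excitation) was recorded kinetically for 2 min at 1-second intervals once the thallium-containing stimulus reached cells previously loaded with FluxOR II dye.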
(In general: Block of hERG is tested as a sign of cardiac risk.)

Assay [15] concerns the target Cytochrome P450 3A4 (Homo sapiens) (UniProt P08684). The experiment in a line: Cytochrome P450 Family 3 Subfamily A Member 4 (CYP3A4) small molecule antagonists: luciferase reporter qHTS assay (AID 1671201). A digest of the protocol: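 qHTS, 1536-well. CYP3A4 + proluciferin substrate, cpd 10 min RT → NADPH regen 1 h RT → detection reagent 20 min → luminescence (RLU). Ketoconazole positive control.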

For assay [16], the target named is Nuclear receptor subfamily 1 group I member 2 (Rattus norvegicus) (UniProt Q9R1A7). The experiment in a line: Rat pregnane X receptor (rPXR) activation by small molecules, qHTS assay (AID 1346983). Further: nearly all actives have a fitted effect of over 20% in size. The note with it: rPXR luciferase reporter cells, One-Glo luminescence, 24 h; stronger effect = higher value. A digest of the protocol:
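Cell-based rPXR luciferase reporter assay, 2,000 cells per well, rested 5hr at 37 C before compound addition in DMSO, then 24 hr at 37 C. One-Glo reagent was added and luminescence read after 30 min at room temperature.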

Assay [17] has as its target Nuclear receptor subfamily 1 group I member 2 (Homo sapiens) (UniProt O75469). The experiment in a line: CYP3A4 induction through human pregnane X receptor (PXR) by small molecules, qHTS assay (AID 1346984). Further: nearly all actives have a fitted effect of over 40% in size. The procedure, abridged:
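HepG2-derived DPX-2 line carrying PXR plus a CYP3A4-promoter luciferase reporter; cells plated 5 hr, compound-exposed 24 hr at 37C. CYP3A4 activity probed with 3uM (final) Luciferin-IPA for 3hr, then luciferase read after One-Glo.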

Assay [18] shares this target. The experiment in a line: Human pregnane X receptor (PXR) activation by small molecules, qHTS assay (AID 1346985). Further: nearly all actives have a fitted effect of over 40% in size. Further: potency means the concentration at half of the fitted maximal effect. The procedure, abridged:
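DPX-2 cells (HepG2 co-transfected with a PXR response element and a CYP3A4-promoter luciferase construct) were seeded at 2,000 per well, rested 5 hr at 37C, then exposed to DMSO-dissolved compounds for 24 hr. Activation was read as luciferase luminescence.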

Assay [19] has as its target Cytochrome P450 2C9 (Homo sapiens) (UniProt P11712). The experiment in a line: Cytochrome P450 Family 2 Subfamily C Member 9 (CYP2C9) small molecule antagonists: luciferase reporter qHTS assay (AID 1671198). Further: nearly all actives have a fitted effect of over 50% in size. Further: potency means the concentration at half of the fitted maximal effect. A digest of the protocol:
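CYP2C9 activity was measured with a P450-Glo proluciferin substrate. Enzyme–substrate mix was held with compound for 10 min at room temperature, then NADPH regeneration solution was added for 1 h at 37C. Luciferin product was read as luminescence.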

“And” between values parts separate entries of the source, which are not always exact repeats. Identical values can stand only once. Inconclusive results are not listed. More than one record can exist for a structure, and the calls need not agree. The source made the active and inactive calls. Unless noted, the call rests on the fitted dose curve; in most records, active means well fitted curve in the direction sought with a large enough effect in the repeat runs; inconclusive means weak or mixed curves; inactive means no such curve, though single readings can be large; an effect the other way counts as inactive or inconclusive.
On the % scale 0 is the no-effect control and ±100 the full control effect.

Sequence of Nuclear receptor subfamily 1 group I member 2 (Homo sapiens) (O75469 whole entry, looked up): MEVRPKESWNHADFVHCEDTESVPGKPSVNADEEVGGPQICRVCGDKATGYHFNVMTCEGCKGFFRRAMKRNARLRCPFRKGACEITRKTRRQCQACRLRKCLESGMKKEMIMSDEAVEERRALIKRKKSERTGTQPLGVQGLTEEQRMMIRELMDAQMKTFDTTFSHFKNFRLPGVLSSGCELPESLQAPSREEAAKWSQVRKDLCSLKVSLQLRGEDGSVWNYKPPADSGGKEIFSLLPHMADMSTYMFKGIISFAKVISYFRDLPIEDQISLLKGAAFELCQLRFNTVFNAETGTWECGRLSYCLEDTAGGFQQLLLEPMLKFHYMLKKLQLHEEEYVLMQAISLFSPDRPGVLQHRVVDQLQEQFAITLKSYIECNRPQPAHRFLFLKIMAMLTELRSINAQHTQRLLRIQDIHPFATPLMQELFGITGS
Sequence of Cytochrome P450 3A4 (Homo sapiens) (P08684 whole entry, looked up): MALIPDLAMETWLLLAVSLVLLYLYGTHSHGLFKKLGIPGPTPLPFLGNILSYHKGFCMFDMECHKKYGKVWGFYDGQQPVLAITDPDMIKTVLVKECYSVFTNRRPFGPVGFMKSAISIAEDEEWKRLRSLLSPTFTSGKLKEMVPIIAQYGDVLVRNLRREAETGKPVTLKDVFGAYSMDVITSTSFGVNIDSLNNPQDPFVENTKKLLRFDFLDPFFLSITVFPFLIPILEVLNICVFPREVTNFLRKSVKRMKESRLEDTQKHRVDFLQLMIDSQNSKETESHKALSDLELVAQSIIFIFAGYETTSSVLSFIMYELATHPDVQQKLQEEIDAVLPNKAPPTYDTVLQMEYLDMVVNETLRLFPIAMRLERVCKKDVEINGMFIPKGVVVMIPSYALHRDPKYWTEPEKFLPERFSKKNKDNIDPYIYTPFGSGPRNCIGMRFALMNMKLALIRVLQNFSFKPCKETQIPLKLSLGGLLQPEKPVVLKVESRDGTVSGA
Sequence of Cytochrome P450 2C9 (Homo sapiens) (P11712 whole entry, looked up): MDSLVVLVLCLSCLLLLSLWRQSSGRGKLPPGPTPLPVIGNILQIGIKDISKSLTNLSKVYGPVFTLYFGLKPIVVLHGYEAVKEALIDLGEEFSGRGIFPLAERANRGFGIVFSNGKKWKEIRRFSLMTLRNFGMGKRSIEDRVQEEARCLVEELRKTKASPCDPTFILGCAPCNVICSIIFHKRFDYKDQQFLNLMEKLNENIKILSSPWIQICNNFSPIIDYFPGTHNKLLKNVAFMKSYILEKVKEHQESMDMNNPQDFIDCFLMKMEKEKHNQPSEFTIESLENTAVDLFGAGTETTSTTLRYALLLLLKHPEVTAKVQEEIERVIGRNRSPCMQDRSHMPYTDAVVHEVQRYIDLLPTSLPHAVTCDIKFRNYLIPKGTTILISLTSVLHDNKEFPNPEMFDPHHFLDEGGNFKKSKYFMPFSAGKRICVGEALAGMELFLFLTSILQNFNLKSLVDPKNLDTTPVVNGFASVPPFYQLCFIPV
Sequence of Cytochrome P450 1A2 (Homo sapiens) (P05177 whole entry, looked up): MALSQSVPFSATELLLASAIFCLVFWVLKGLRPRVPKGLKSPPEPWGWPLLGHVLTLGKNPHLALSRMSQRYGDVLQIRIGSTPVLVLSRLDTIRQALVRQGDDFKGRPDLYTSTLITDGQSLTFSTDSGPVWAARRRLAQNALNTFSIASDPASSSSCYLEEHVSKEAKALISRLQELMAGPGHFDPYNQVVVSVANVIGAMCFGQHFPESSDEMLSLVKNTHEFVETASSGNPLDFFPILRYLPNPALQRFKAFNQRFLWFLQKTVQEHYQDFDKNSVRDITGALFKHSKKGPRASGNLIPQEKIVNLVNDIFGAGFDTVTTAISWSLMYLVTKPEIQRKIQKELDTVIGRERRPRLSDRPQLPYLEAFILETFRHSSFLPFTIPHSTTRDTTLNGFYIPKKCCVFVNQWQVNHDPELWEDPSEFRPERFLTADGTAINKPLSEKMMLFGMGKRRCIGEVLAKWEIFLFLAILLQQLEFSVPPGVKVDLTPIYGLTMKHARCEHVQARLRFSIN
Sequence of Nuclear receptor subfamily 1 group I member 2 (Rattus norvegicus) (Q9R1A7 whole entry, looked up): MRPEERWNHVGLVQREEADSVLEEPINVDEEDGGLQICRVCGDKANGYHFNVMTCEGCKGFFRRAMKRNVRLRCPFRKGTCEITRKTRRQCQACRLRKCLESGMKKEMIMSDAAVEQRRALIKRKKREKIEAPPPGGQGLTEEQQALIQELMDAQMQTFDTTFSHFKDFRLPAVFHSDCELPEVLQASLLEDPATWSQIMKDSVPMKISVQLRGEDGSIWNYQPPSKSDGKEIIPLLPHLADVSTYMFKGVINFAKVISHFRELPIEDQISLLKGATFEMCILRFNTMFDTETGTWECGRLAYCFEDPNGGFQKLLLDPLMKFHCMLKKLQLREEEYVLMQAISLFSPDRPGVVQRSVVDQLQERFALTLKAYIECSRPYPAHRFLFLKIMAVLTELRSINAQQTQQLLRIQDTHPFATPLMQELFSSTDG
Sequence of Cytochrome P450 2D6 (Homo sapiens) (P10635 whole entry, looked up): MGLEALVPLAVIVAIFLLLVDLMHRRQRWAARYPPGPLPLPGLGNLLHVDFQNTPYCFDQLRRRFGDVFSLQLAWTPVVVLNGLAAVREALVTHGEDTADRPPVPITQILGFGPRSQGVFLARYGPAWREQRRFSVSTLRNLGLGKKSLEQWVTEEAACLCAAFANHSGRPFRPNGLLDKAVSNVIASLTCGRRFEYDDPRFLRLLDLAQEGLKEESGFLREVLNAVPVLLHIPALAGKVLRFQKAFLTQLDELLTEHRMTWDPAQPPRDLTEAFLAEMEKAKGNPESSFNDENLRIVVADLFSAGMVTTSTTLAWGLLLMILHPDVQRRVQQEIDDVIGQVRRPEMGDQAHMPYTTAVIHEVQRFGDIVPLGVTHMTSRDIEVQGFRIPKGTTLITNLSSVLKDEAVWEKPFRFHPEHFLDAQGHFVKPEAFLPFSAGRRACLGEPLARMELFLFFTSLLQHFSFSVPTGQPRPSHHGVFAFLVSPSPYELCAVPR
Sequence of Cytochrome P450 2C19 (Homo sapiens) (P33261 whole entry, looked up): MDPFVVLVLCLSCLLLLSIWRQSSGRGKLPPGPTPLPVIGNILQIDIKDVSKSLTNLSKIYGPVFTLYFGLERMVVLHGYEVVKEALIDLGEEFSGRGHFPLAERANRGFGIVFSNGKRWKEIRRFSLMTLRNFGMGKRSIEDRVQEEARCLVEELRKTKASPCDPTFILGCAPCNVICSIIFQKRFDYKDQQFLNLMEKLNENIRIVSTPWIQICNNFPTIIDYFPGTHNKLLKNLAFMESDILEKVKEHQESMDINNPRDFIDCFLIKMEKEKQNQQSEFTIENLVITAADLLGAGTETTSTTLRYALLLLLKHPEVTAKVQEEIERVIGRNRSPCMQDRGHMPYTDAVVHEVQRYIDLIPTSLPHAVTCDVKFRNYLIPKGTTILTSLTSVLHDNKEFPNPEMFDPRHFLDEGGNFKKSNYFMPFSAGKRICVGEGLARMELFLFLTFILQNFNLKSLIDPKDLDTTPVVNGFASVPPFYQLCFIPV
Sequence of Voltage-gated inwardly rectifying potassium channel KCNH2 (Homo sapiens) (Q12809 whole entry, looked up): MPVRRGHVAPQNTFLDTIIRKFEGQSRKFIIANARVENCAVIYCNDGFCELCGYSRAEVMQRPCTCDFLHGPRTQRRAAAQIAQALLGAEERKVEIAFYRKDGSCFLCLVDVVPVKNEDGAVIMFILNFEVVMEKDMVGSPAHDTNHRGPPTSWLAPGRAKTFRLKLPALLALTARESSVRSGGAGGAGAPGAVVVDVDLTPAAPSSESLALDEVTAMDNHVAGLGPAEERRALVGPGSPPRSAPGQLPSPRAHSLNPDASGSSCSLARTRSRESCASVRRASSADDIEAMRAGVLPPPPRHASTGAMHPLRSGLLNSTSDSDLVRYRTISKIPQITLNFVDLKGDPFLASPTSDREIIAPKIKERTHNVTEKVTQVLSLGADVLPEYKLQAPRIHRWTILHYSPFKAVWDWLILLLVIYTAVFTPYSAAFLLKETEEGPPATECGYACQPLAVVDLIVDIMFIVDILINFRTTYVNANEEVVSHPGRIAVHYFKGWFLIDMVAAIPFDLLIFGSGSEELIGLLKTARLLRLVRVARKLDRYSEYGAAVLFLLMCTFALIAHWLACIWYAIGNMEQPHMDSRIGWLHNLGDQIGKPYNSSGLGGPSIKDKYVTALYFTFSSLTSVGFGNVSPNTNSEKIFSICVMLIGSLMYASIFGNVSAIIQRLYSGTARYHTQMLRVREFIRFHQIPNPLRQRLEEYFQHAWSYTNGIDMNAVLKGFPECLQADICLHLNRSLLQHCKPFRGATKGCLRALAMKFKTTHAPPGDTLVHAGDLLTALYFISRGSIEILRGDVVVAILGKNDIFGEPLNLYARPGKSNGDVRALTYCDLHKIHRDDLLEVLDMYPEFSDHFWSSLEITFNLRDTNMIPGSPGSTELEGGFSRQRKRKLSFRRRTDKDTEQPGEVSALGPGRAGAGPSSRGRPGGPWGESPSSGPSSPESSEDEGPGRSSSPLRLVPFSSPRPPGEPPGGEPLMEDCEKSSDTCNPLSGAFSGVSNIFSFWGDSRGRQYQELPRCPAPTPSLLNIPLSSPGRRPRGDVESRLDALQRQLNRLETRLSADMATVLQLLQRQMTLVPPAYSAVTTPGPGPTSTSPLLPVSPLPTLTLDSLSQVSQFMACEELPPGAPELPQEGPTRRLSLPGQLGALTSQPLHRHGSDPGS

As for `CCSCc1ccccc1OC(=O)NC`, the Potency result in [1], in [2], in [3], in assay [4], in assay [5] and in assay [6] was “inactive” throughout. The Potency entry in [10], in [11], in assay [12], in assay [14] and in assay [15] was “inactive” throughout. The Potency in assay [7] was 10 µM (active); in assay [8], 20 µM (active); in assay [9], 22.4 µM (active); in assay [13], 63.3 µM (active).

With `C[N+](C)(C)CCOC(=O)C(O)(c1ccccc1)c1ccccc1`, the Potency entry in assay [1], in [2], in [3], in assay [4], in [5] and in assay [6] was “inactive” each time. Besides, the Potency result in assay [18], in assay [7], in assay [8], in assay [9], in assay [10] and in assay [12] was “inactive” each time. Besides, the Potency result in assay [19], in assay [13], in [14] and in assay [15] was “inactive” in each case. Besides, the max activation in assay [16] is -2.47% (inactive). In assay [17], the result was inactive.

As for `CN1C[C@H](C(=O)N[C@]2(C)O[C@@]3(O)[C@@H]4CCCN4C(=O)[C@H](Cc4ccccc4)N3C2=O)C=C2c3cccc4[nH]cc(c34)C[C@H]21`, the Potency in [1] is 39.8 µM (active); in assay [3], 30.8 µM (active) and 18 µM (active); in [5], 30.8 µM (active) and 22.6 µM (active); in assay [6] it was 2.74 µM (active) and 4.03 µM (active); in [18], 2.51 µM (active); in assay [8] it was 5.67 µM (active). The Potency in assay [9] was 0.505 µM (active); in assay [11] it was 28.4 µM (active) and inactive; in [12] it was 28.4 µM (active) and 18.6 µM (active); in assay [13], 20.1 µM (active); in assay [14], 22 µM (active). Further, the Potency entry in [2], in [4] and in assay [10] was “inactive” throughout. Also, the max activation in assay [16] was -2.24% (inactive). Besides, the outcome in [17] was inactive.

In the case of `C1CS1`, the Potency entry in [1], in assay [2], in assay [3], in [4], in assay [5] and in [6] was “inactive” in each case. Besides, the Potency entry in assay [7], in assay [8], in assay [9], in assay [10], in [11] and in assay [12] was “inactive” throughout. Also, the Potency entry in [19], in assay [14] and in assay [15] was “inactive” throughout. For the same compound, the Potency in [13] is 64.9 µM (active).

For the compound `CC[N+]1(CCOC(=O)C(O)(c2ccccc2)c2ccccc2)CCCCC1`, the Potency entry in assay [1], in assay [2], in assay [3], in assay [4], in assay [5] and in [6] was “inactive” each time. Further, the Potency entry in assay [18], in assay [7], in [8], in assay [9], in [10] and in assay [12] was “inactive” each time. Moreover, the Potency entry in [19], in [13], in assay [14] and in assay [15] was “inactive” each time. In addition, the max activation in [16] was 0.456% (inactive). In addition, the result in assay [17] was inactive.

As to `c1ccc2sc(SNC3CCCCC3)nc2c1`, the Potency result in assay [1], in assay [2], in assay [3], in assay [4], in assay [5] and in assay [18] was “inactive” throughout. For the same compound, the Potency result in [7], in [8], in assay [9], in assay [10], in assay [14] and in [15] was “inactive” in each case. The Potency in assay [6] is 60.4 µM (active) and 48.6 µM (active); in assay [12], 31.4 µM (active) and 22.4 µM (active); in [19], 31.4 µM (active) and 17.8 µM (active); in assay [13] it was 55.8 µM (active) and 35.6 µM (active). Also, the max activation in assay [16] is 11.8% (inactive). In assay [17], the compound was called inactive.
